PubChem BioAssay (NCATS)
Results filed as inconclusive are left out. Calls of active or inactive are those of the source. Calls follow the shape of the dose curve; as a rule, active = well fitted curve in the direction sought with a large enough effect; inconclusive = small, poorly fitted or top-dose-only effect, or another doubt; inactive = no such curve, though single readings can be large; an effect the other way counts as inactive or inconclusive.

What was measured:
[1] = BET inhibitor-based combinations targeting novel dependencies in MECOM-rearranged (r) AML: SET-2 cell line (AID 2202231); settings: SET-2 AML cells viability, CellTiter-Glo luminescence, 48 h; viability: stronger effect = lower value, concentration not given here; also: nearly all actives have a fitted effect of over 35% in size;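 as to viability: plate controls were DMSO treated cells for no effect and wells without cells for full effect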
Method in brief: (§1)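 A 48 hr incubation preceded viability reading by CellTiter-Glo, with 15 min room-temperature development. Dose series had 11 points; normalization used DMSO and empty wells; AUC was computed and mean-centered per line as Z-AUC.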

[2] = BET inhibitor-based combinations targeting novel dependencies in MECOM-rearranged (r) AML: OCI-AML3 cell line (AID 2202232); settings: CellTiter-Glo luminescence, 48 h; Potency: OCI-AML3 viability; series mostly up to 46 µM; also: nearly all actives have a fitted effect of over 35% in size;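 as to viability (% of control): plate controls were DMSO vehicle wells for no effect and wells without cells for full effect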
Method in brief: as §1

[3] = BET inhibitor-based combinations targeting novel dependencies in MECOM-rearranged (r) AML: MV-4-11 cell line (AID 2202233); settings: MV-4-11 AML viability, CellTiter-Glo luminescence, 48 h; series mostly up to 46 µM; also: nearly all actives have a fitted effect of over 45% in size;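 as to viability, % of control: plate controls were DMSO for no effect and blank wells for full effect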
Method in brief: (§2)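 Each compound is tested in an 11-point concentration series against 500 seeded cells/well for 48 hr. The luminescent viability signal is normalized to DMSO and blank wells, then reduced to AUC and a cell-line-centred Z-AUC.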

[4] = BET inhibitor-based combinations targeting novel dependencies in MECOM-rearranged (r) AML: HNT-34 cell line (AID 2202234); settings: HNT-34 AML viability, CellTiter-Glo luminescence, 48 h; series mostly up to 46 µM; also: nearly all actives have a fitted effect of over 35% in size;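 as to viability (% of control): plate controls were vehicle wells for no effect and cell-free wells for full effect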
Method in brief: as §2

[5] = BET inhibitor-based combinations targeting novel dependencies in MECOM-rearranged (r) AML: AML-191 cell line (AID 2202236; also: nearly all actives have a fitted effect of over 35% in size;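 as to viability (% of control): plate controls were vehicle wells for no effect and wells without cells for full effect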); settings: AML-191 viability, CellTiter-Glo luminescence, 48 h; series mostly up to 46 µM
Method in brief: as §1

[6] = BET inhibitor-based combinations targeting novel dependencies in MECOM-rearranged (r) AML: AML-194 cell line (AID 2202237; also: nearly all actives have a fitted effect of over 40% in size;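 as to viability (% of control): plate controls were vehicle wells for no effect and wells without cells for full effect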); settings: AML-194 (MECOM-r AML) viability, CellTiter-Glo, 48 h; series mostly up to 46 µM
Method in brief: as §1

[7] = BET inhibitor-based combinations targeting novel dependencies in MECOM-rearranged (r) AML: UCSD-AML1 cell line (AID 2202235); settings: UCSD-AML1 AML cells viability, CellTiter-Glo, 48 h; series mostly up to 46 µM; also: nearly all actives have a fitted effect of over 40% in size;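 as to viability (% of control): plate controls were DMSO vehicle wells for no effect and blank wells for full effect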
Method in brief: as §2
Potency is read from the fitted curve at half-maximal effect.

Cc1cc(O[C@@H](CCC(F)(F)F)c2ccc(C(=O)NCCC(=O)O)cc2)cc(C)c1-c1ccc(C(C)(C)C)cc1
active: Potency [1] 20.9 µM | Potency [2] 20.9 µM | Potency [3] 18.6 µM | Potency [4] 20.9 µM | Potency [5] 16.6 µM | Potency [6] 26.3 µM

Cc1cc(O)cc2c1[C@]1(C)CC[C@H]3C(C)(C)CCC[C@]3(C)[C@H]1C2
inactive: viability [1] 50.3% | viability (% of control) [2] 14.4% [at 5.12 µM] | viability, % of control [3] 0.199% [at 5.12 µM] | viability (% of control) [7] 14.8% [at 5.12 µM]

COCCOC(=O)N1CCN(S(=O)(=O)c2cc(F)c(Oc3ccc(Cl)cc3)c(F)c2)C(C(=O)NO)C1 (centres undefined)
active: Potency [1] 10.5 µM | Potency [2] 14.8 µM | Potency [3] 16.6 µM | Potency [4] 5.9 µM | Potency [6] 8.33 µM

COc1cc2c(NC3CCN(C)CC3)nc(N3CCCN(C)CC3)nc2cc1OCCCN(C)C
inactive: viability [1] 112% | Potency [2] | Potency [3] | Potency [4] | Potency [5] | Potency [6]

CC1c2cccc(O)c2C(O)=C2C(=O)C3(O)C(O)=C(C(N)=O)C(=O)C(N(C)C)C3C(O)C21 (centres undefined)
inactive: Potency [7]
active: Potency [1] 26.3 µM | Potency [2] 26.3 µM | Potency [3] 26.3 µM

NC(=O)c1ccc2nc(-c3ccc(C4(N)CCC4)cc3)c(-c3ccccc3)n2n1
inactive: viability [1] 98.4%
active: Potency [2] 13.2 µM | Potency [3] 4.17 µM | Potency [7] 3.72 µM

CC(C)NC(=O)C1CCC(n2c(NC(=O)c3ccc(F)cc3)nc3ccc(CN4CCC(C(C)(C)O)CC4)cc32)CC1 (centres undefined)
active: Potency [2] 3.62 µM | Potency [3] 1.82 µM
inactive: viability [1] 121% | Potency [7]

C=C1C(=O)O[C@@H]2[C@H]3C(C)=CC[C@@]34O[C@@]4(C)CC[C@@H]12
active: Potency [1] 9.34 µM | Potency [2] 8.33 µM | Potency [3] 7.42 µM | Potency [4] 10.5 µM | Potency [5] 13.2 µM | Potency [6] 13.2 µM

CNc1ncc2cc(-c3cc(NC(=O)NCCC(C)(C)C)c(F)cc3C)c(C)nc2n1
active: Potency [1] 2.35 µM | Potency [2] 0.662 µM | Potency [3] 0.468 µM | Potency [7] 1.05 µM

CCNCCc1ccc(CN(CC)c2cc(OC)ccc2[C@@H]2CCc3cc(O)ccc3C2)cc1
active: Potency [1] 9.34 µM | Potency [2] 6.61 µM | Potency [3] 5.9 µM | Potency [4] 8.33 µM | Potency [5] 7.42 µM | Potency [6] 8.33 µM

COc1ccc2c(c1OC)C(=O)OC2[C@H]1c2c(cc3c(c2OC)OCO3)CCN1C (some centres undefined)
inactive: Potency [7]
active: Potency [1] 16.6 µM | Potency [2] 20.9 µM | Potency [3] 18.6 µM | Potency [5] 13.2 µM

COc1ccc2c(c1)c(C1=C(c3c[nH]c4ccccc34)C(=O)NC1=O)cn2CCCN(C)C
active: Potency [1] 23.5 µM | Potency [2] 20.9 µM | Potency [3] 0.372 µM | Potency [4] 16.6 µM | Potency [5] 23.5 µM | Potency [6] 23.5 µM

Clc1ccc(-c2nc3sccn3c2/C=N/OCc2ccc(Cl)c(Cl)c2)cc1
inactive: viability [1] 112% | Potency [2] | Potency [3] | Potency [4] | Potency [5] | Potency [6]

CNCCCOc1cc(F)c(-c2c(Cl)nc3ncnn3c2N[C@@H](C)C(F)(F)F)c(F)c1
active: Potency [1] 0.148 µM | Potency [2] 0.0833 µM | Potency [3] 0.0934 µM | Potency [7] 0.118 µM | Potency [5] 0.0934 µM

COc1cc(OC)cc(N2CCN(C(=O)Nc3nc4cc(F)ccc4nc3OC)CC2)c1
active: Potency [1] 1.32 µM | Potency [2] 1.05 µM | Potency [3] 0.934 µM | Potency [4] 0.833 µM | Potency [5] 0.934 µM | Potency [6] 1.05 µM

CC1(C)OCCn2c1nc1c(N3CCOCC3)nc(-c3cnc(N)nc3)nc12
active: Potency [1] 1.86 µM | Potency [2] 0.934 µM | Potency [3] 0.934 µM | Potency [7] 0.468 µM

O=C(C[C@@H]1C/C=C\CCC(=O)O[C@H](c2ccccc2)CNC1=O)NCc1ccc(Cl)cc1
inactive: viability [1] 117% | Potency [2] | Potency [3] | Potency [4] | Potency [5] | Potency [6]

N[C@@H]1CN(c2c(F)cc3c(=O)c(C(=O)O)cn([C@@H]4C[C@@H]4F)c3c2Cl)CC12CC2
inactive: viability [1] 105% | Potency [2] | Potency [3] | Potency [4] | Potency [5] | Potency [6]

O=[N+]([O-])c1ccc(O)c2ncccc12
active: Potency [1] 16.6 µM | Potency [2] 14.8 µM | Potency [3] 13.2 µM | Potency [4] 7.42 µM | Potency [5] 8.33 µM | Potency [6] 9.34 µM

CC(c1cc2ccccc2s1)N(O)C(N)=O (centres undefined)
inactive: viability [1] 106% | Potency [2] | Potency [3] | Potency [4] | Potency [6]

OC[C@H]1O[C@@H](S[C@@H]2O[C@H](CO)[C@H](O)[C@H](n3cc(-c4cccc(F)c4)nn3)[C@H]2O)[C@H](O)[C@@H](n2cc(-c3cccc(F)c3)nn2)[C@H]1O
inactive: viability [1] 115% | Potency [2] | Potency [3] | Potency [4] | Potency [5] | Potency [6]

Cc1ccc(NS(=O)(=O)c2cccc(C#N)c2)c2[nH]cc(C#N)c12
active: Potency [1] 14.8 µM | Potency [2] 1.18 µM | Potency [3] 0.296 µM | Potency [7] 0.833 µM
